# From PubChem BioAssay (NCI)
# Values joined by “and” are separate entries in the source; they are usually repeats but may differ in a detail not shown here. Identical values can stand only once. This is part of a sample that, as a whole, favours compounds with a hit. Of some 83,000 tested, about 20% had one in any assay.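 Percent growth is the endpoint: 0 to 100 indicates growth inhibition (40 means 60% inhibition), 0 means no net growth, and negative values indicate cell death.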 Active and inactive are the calls of the source. Rule for the calls: active = growth percent below 10; inactive = the rest.
# How the values were obtained:
# Assay in all cases: NCI-60 one-dose screen, 48 h (100 = growth as untreated, 0 = no growth, -100 = all killed)
# Settings in all cases: 10 µM unless noted
# [1] = test system: UACC-62 melanoma
# [2] = test system: HCT-15 colon
# [3] = test system: SNB-75 CNS
# [4] = test system: SNB-19 CNS
# [5] = test system: PC-3 prostate
# [6] = test system: SK-MEL-5 melanoma
# [7] = test system: LOX IMVI melanoma
# [8] = test system: SK-MEL-28 melanoma
# [9] = test system: HT29 colon
# [10] = test system: U251 CNS
structure (smiles),measurement,setting,value
CCOC(=O)c1nc2cc(C(F)(F)F)ccc2nc1Nc1ccc(F)cc1,growth,[1],33.3% [100 µM] (inactive) and -17.1% [100 µM] (active)
O=[N+]([O-])c1cccc(-c2ncnc(-c3cccc([N+](=O)[O-])c3)n2)c1,growth,[1],53.2% [100 µM] (inactive) and 0.549% [100 µM] (active)
Nc1cc2c3c(cccc3c1)C(=O)N(c1ccc(OCCN3CCCC3)cc1)C2=O,growth,[1],-37.5% [100 µM] (active) and -91.1% [100 µM] (active)
ONc1nc(NO)c2[nH]cnc2n1,growth,[2],89.9% (inactive)
same,growth,[3],88.6% (inactive)
same,growth,[4],112% (inactive)
same,growth,[5],69.2% (inactive)
same,growth,[6],102% (inactive)
same,growth,[7],26% (inactive)
same,growth,[8],91% (inactive)
CCN1CCN(C(=S)SCC(=O)Nc2nc3ccc(OC)cc3s2)CC1,growth,[9],102% (inactive)
same,growth,[3],94% (inactive)
same,growth,[4],93.1% (inactive)
same,growth,[10],102% (inactive)
same,growth,[5],82.9% (inactive)
same,growth,[6],94.6% (inactive)
same,growth,[7],91.3% (inactive)
same,growth,[8],106% (inactive)
CC(=O)c1cc2c(s1)C(=O)c1ccsc1C2=O,growth,[1],-54.1% [100 µM] (active) and -98.1% [100 µM] (active)
O=C(O)c1ccccc1Oc1cc(-c2ccco2)nc(OCCBr)n1,growth,[2],104% (inactive)
same,growth,[3],99.7% (inactive)
same,growth,[4],98.6% (inactive)
same,growth,[6],110% (inactive)
same,growth,[1],94.9% (inactive)
same,growth,[7],107% (inactive)
same,growth,[8],119% (inactive)
CCC1CC(C)C(O)/C=C/C=C/CC(C)OC(=O)CC(O)C(OC)C1OC1OC(C)CC(O)(C(C)=O)C1O (centres undefined),growth,[1],67.6% [100 µM] (inactive) and 33.4% [100 µM] (inactive)
O=c1[nH]c(=O)n(C2CC(O)C(CO)O2)cc1Br (centres undefined),growth,[1],72.2% [100 µM] (inactive) and 19.1% [100 µM] (inactive)
COc1ccc(CC2c3cc(OC)c(OC)c(OC)c3CC[N+]2(C)C)cc1Oc1ccc(CC2c3cc4c(c(OC)c3CCN2C)OCO4)cc1 (centres undefined),growth,[1],80% [100 µM] (inactive) and 8.64% [100 µM] (active)
NC1=NN(c2ccccc2)C2(c3ccncc3C(=O)O)C1C(N)=NN2c1ccccc1 (centres undefined),growth,[1],67.3% [100 µM] (inactive) and 18.3% [100 µM] (inactive)
Nc1cc2c3c(cccc3c1)C(=O)N(c1ccc(OCCN3CCCCC3)cc1)C2=O,growth,[1],-67.3% [100 µM] (active) and -100% [100 µM] (active)
COc1cc2c(cc1O)Cc1c-2[n+](C)cc2cc(OC)c(OC)cc12,growth,[1],12.4% [100 µM] (inactive) and -100% [100 µM] (active)
CC(C)(C)O/N=C/c1cc(NC(=S)c2ccsc2)ccc1Cl,growth,[1],-90.7% [100 µM] (active) and -85.1% [100 µM] (active)
Cc1cc2c3c(nc4ccccc42)C(=O)c2cccnc2-c3n1,growth,[1],-89.9% [100 µM] (active) and -100% [100 µM] (active)
CC1=CCC2C3(C)CCC2(C(C)C)C1C3 (centres undefined) (tested in a mixture with another compound),growth,[1],17.4% [100 µM] (inactive) and 0.443% [100 µM] (active)
O=C1N(c2ccccc2)N=C2c3ccncc3C3=NN(c4ccccc4)C(=O)C123 (centres undefined),growth,[1],59.9% [100 µM] (inactive) and 10.7% [100 µM] (inactive)
CCC/C(Cl)=N\OC(=O)Nc1ccc(F)cc1,growth,[1],-93.4% [100 µM] (active) and -100% [100 µM] (active)
CCCCCCCCCc1cc(=O)c2c(O)cc(O)cc2o1,growth,[1],-88.9% [100 µM] (active) and -100% [100 µM] (active)
CC(=O)c1cc2c(s1)C(=O)c1sccc1C2=O,growth,[1],-45.9% [100 µM] (active) and -100% [100 µM] (active)
N#Cc1c(SCc2ccccc2)nc(-c2ccccc2)[nH]c1=S,growth,[1],-44.7% [100 µM] (active) and 1.92% [100 µM] (active)
COc1ccc2c3c(c(=O)n(C)c2c1OC)C=CC(C)(C)O3,growth,[1],0.949% [100 µM] (active) and 6.15% [100 µM] (active)
CCCn1c2c(c3ccccc3c1=O)C(=O)c1ccccc1-2,growth,[1],63.1% [100 µM] (inactive) and 8.48% [100 µM] (active)
N#CC1C(=O)N(c2ccccc2)NC12OC(=O)c1ccncc12 (centres undefined),growth,[1],69.2% [20 µM] (inactive) and 17.2% [20 µM] (inactive)
CC(C)(C)N/N=C(\C(=O)Nc1ccc([N+](=O)[O-])cc1[N+](=O)[O-])c1nc2ccc([N+](=O)[O-])cc2[nH]c1=O,growth,[1],54.2% [100 µM] (inactive) and 17.5% [100 µM] (inactive)
Cc1ccc(/C=N/Nc2ccc3ccccc3n2)s1,growth,[1],11.2% [100 µM] (inactive) and -100% [100 µM] (active)
Nc1nc(Nc2cc(F)c(Cl)c(F)c2)cc(=O)[nH]1,growth,[1],85.2% [100 µM] (inactive) and -90.5% [100 µM] (active)
CCOC(=O)/C(C#N)=C(/NNc1ccccc1)c1ccncc1C(=O)O,growth,[1],61.3% [100 µM] (inactive) and 11.4% [100 µM] (inactive)
CC(C)C1OC23CCCCC2C(C#N)(C#N)C1(C#N)C(=N)O3 (centres undefined),growth,[1],-2.68% [100 µM] (active)
CC(=O)c1cc2c(s1)C(=O)c1scc(C(C)=O)c1C2=O,growth,[1],-37.8% [100 µM] (active) and -81.8% [100 µM] (active)
Oc1ccc(/C=C/c2cc(O)cc3c2C(c2cc(O)cc(O)c2)C(c2ccc(O)c(O)c2)O3)cc1 (centres undefined),growth,[1],-57.3% [100 µM] (active) and -23.7% [100 µM] (active)
C=C1CC(O)C2C(=C)C(=O)OC2C2C(C)C(=O)CC12 (centres undefined),growth,[1],-89.7% [100 µM] (active) and -97.7% [100 µM] (active)
O=c1cc(-c2ccc(O)cc2)oc2cc(O[C@@H]3O[C@H](CO)[C@@H](O)[C@H](O)[C@H]3O)cc(O)c12,growth,[1],29.2% [100 µM] (inactive) and -80.1% [100 µM] (active)
O=c1c(-c2ccc3c(c2)OCO3)coc2c3c(ccc12)OCO3,growth,[1],49.2% [100 µM] (inactive) and -100% [100 µM] (active)
CC1OC(OC2C(O[C@H]3CC[C@@]4(C)C(=CC[C@H]5[C@@H]6C[C@@H]7O[C@]8(CC[C@H](C)CN8)[C@@H](C)[C@@H]7[C@@]6(C)CC[C@@H]54)C3)OC(CO)C(O)C2OC2OC(CO)C(O)C(O)C2O)C(O)C(O)C1O (some centres undefined),growth,[1],96.6% [100 µM] (inactive) and -100% [100 µM] (active)
NNC1=N/C(=C\c2ccco2)C(Cl)=N1,growth,[1],10.8% [100 µM] (inactive) and -100% [100 µM] (active)
CC#CC#C/C=C1/C=CC2(CCCCO2)O1 (centres undefined),growth,[1],63.2% [100 µM] (inactive) and 4.56% [100 µM] (active)
CCCCCCCCCCCCCC1=C(O)C(=O)C(CC2=C(O)C(=O)C(CCCCCCCCCCCCC)=C(O)C2=O)=C(O)C1=O,growth,[1],9.52% [100 µM] (active) and -61.7% [100 µM] (active)
CCCC(=O)Oc1c2ccsc2c(OC(=O)CCC)c2ccsc12,growth,[1],-75.3% [100 µM] (active) and -100% [100 µM] (active)
COC(=O)c1ccc(CCc2cc(O)c(Br)cc2O)cc1,growth,[1],-96.8% [100 µM] (active) and -100% [100 µM] (active)
CC1(C)CCCC(C)(C2CCC3(C)C2C(O)CC2C4(C)CCC(O)C(C)(C)C4C(O)CC23C)O1 (centres undefined),growth,[1],-76.6% [100 µM] (active) and -83.9% [100 µM] (active)
CC(=O)O[C@@H]1C[C@@]2(C)[C@@H]3CC=C4[C@@H](C[C@H](O)C(=O)C4(C)C)[C@]3(C)C(=O)C[C@]2(C)[C@H]1[C@@](C)(O)C(=O)/C=C/C(C)(C)OC(C)=O,growth,[1],-64.4% [100 µM] (active) and -99.7% [100 µM] (active)
CC(=O)Nc1c(C)cc2c(nc3n2CCC3OC(C)=O)c1[N+](=O)[O-] (centres undefined),growth,[1],134% [100 µM] (inactive) and 108% [100 µM] (inactive)
Cc1c2c(c(O)c3c(O)cccc13)C(=O)C1(O)C(O)=C(C(=O)NCNc3ccc(C(N)=O)cn3)C(=O)C(N(C)C)C1C2 (centres undefined),growth,[1],-54.4% [100 µM] (active) and -74.8% [100 µM] (active)
COc1c2c(c(OC)c3c1c(=O)c1ccccc1n3C)OCO2,growth,[1],-0.25% [100 µM] (active)
